± gives the standard deviation.
Tested on: MILI (PIWIL2) piRISC loaded with piRNA #1 (26 nt)
Assay: pre-steady-state target cleavage rate (min^-1); guide: piRNA #1 5'p-UGAGGUAGUAGGUUGUAUAGUAUCCA; MIWI and MILI are mouse PIWI proteins and EfPiwi is from a freshwater sponge; tags in brackets are library labels; higher = faster piRNA-guided slicing of the target
Conditions: auxiliary factor: 500 nM mouse GTSF1
Method in brief: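 The pre-steady-state cleavage rate came from a burst-and-steady-state fit to pooled data from three Cleave-'n-Seq trials, in which uncleaved targets were sequenced and normalised to depth and to weakly complementary targets. Each reaction held 0.1 nM transcribed, DNA-blocked target RNA library and 1 nM active affinity-purified piRISC carrying one synthetic guide, with or without 500 nM GTSF1 partner protein, in HEPES–potassium acetate buffer at 33 °C for 0–8 or 0–960 min. k3 was capped at 0.0001 min^-1.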

Sequence | pre-steady-state target cleavage rate
GGAGACCUAUGAAUACAACCUACUAUCCUCA | 0.00841 ± 0.0026
GGAGACCUAUCUAUACAACCUAUCUACCUCA | 0.0483 ± 0.0065
GGAGACCUAACAUUACAACCUACUACCUCA | 0.0283 ± 0.0089
GGAGUGGAUACUAAAGAACCUACUACCUCA | 0.167 ± 0.011
GGAGACCUAACUAUACAACCUACUACCCUCA | 0.185 ± 0.034
GGAGUGGAUACUAUACUUGCUACUACCUCA | 0.0633 ± 0.0052
GGAGACCUAACUAUACAACCUACUUACCUCA | 0.135 ± 0.021
GGAGACCUAUGUAUACAACGAACUACCUCA | 0.00287 ± 0.002
GGAGACCAUACUUAUCAACCUACUACCUCA | 0.102 ± 0.02
GGAGACCUAACUAUCAACCUACUACCUCA | 0.0603 ± 0.014
GGAGACCUAUGUAUAGAACCUACUACGUCA | 0.015 ± 0.0034
GGAGACCUAUGAAUACAACCUACUACCGCA | 0.00764 ± 0.003
GGAGACCUAUCUAUACAUCGUACUACCUCA | 0.014 ± 0.0026
GGAGACCUAUGUAUACAAGCUACAACCUCA | 0.0946 ± 0.011
GGAGACCUAUGAUAUGUACCUACUAGGACA | < 0.0001
GGAGACGAUAGUAUACAACCAACUACCUCA | 0.00662 ± 0.0036
GGAGACCUUACUUUACUACCUACUACCUCA | 0.0948 ± 0.01
GGAGUGGAUACUAUUGAACCUACUACCUCA | 0.0784 ± 0.0078
GGAGACCUAUGAUUACGACCUACUACCUCA | 0.00341 ± 0.003
GGAGACCUAACAUAACAACCUACUACCUCA | 0.0321 ± 0.011
GGAGUGGAUACUUUACAACCUAGUACCUCA | 0.0239 ± 0.0053
GGAGACCUUACUAUACAACCUACUACGCUCA | 0.256 ± 0.019
GGAGACCUAUCUAUACAACCUACUACCUCG [g2:g20:cont:t1G] | 0.11 ± 0.012
GGAGACCUAUGAAUACAACCUACUAGCCUCA | 0.00742 ± 0.0038
